In the library only some 2.4% were active in any assay of this set; here they are far more common.
Cruzain noTriton: blocks cruzain activity in detergent-free assay; purified cruzain, Z-FR-AMC fluorescence, no detergent; Potency, µM, inactives show max response, negative = inhibition, actives largely listed as inhibitors; 2.3% of 200,000 active;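 also: plate controls were enzyme without inhibitor for no effect and buffer without enzyme for full effect; nearly all actives have a fitted effect of over 40% in size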
Target sequence (P25779 123-467 limits assumed): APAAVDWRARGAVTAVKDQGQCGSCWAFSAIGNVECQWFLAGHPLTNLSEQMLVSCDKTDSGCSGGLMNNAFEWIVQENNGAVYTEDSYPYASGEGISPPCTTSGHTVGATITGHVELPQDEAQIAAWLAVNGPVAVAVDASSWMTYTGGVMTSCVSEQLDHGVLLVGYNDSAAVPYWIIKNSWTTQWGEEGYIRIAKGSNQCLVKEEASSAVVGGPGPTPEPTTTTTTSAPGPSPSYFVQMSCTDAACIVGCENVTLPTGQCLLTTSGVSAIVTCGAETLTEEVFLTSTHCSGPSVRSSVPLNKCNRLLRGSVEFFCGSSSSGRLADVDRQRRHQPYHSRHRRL
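Purified cruzain at 1.5 nM, pre-incubated 15 min with compound at room temperature in 100 mM sodium acetate pH 5.5, 5 mM DTT, 0.00005% Triton X-100. Reaction started with 2 uM Z-FR-AMC; AMC fluorescence increase over 60 s gives rate.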
Cruzain Triton: blocks cruzain activity in presence of Triton detergent; 0.43% of 200,000 active; Potency, µM, inactives show max response, negative = inhibition, most hits filed as inhibitors; P25779; purified cruzain, Z-FR-AMC fluorescence, 0.01% Triton;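 also: plate controls were neutral wells for no effect and buffer without enzyme for full effect; nearly all actives have a fitted effect of over 40% in size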
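Sodium acetate buffer (100 mM, pH 5.5) containing 5 mM DTT and 0.01% Triton X-100 hosted 1.5 nM cruzain and test compound for 15 min at room temperature. Cleavage of 2 uM Z-FR-AMC was then tracked by fluorescence.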
* = called active by the depositor; ? = inconclusive. Calls follow the shape of the dose curve; as a rule, active = well fitted curve in the direction sought with a large enough effect; inconclusive = small, poorly fitted or top-dose-only effect, or another doubt; inactive = no such curve, though single readings can be large; an effect the other way counts as inactive or inconclusive. Potency is read from the fitted curve at half-maximal effect.

SMILES	Cruzain noTriton	Cruzain Triton
CCOC(=O)c1ccc(NC(=O)CC(=O)Nc2ccc3nc4n(c(=O)c3c2)CCCCC4)cc1	?	-2%
CCc1ccccc1Nc1cc(C(=O)NCCCN(C)C2CCCCC2)c2ccccc2n1	-14%	-12%
COc1ccc(C2C(C#N)=C(N)Oc3c2c(=O)oc2ccccc32)cc1Cn1cc([N+](=O)[O-])cn1 (stereo not given)	25µM*	-4%
CCc1ccc(NC(=O)c2ccc3oc(=O)n(Cc4ccccc4)c3c2)cc1	30%	1%
O=C(O)c1cccc(Cn2c(Cl)c(/C=N/NC(=O)c3ccccc3)sc2=O)c1	-16%	-3%
COc1ccc(CCNC(=O)c2sc3ccccc3c2Cl)cc1OC	9%	-11%
COCc1cc(=O)[nH]c(Sc2c(-c3ccccc3)c3ccc(Cl)cc3[nH]c2=O)n1	?	-2%
CCOc1ccc(CCNC(=O)c2ccc3c(c2)c(C)c(C)n3Cc2ccccc2)cc1OCC	?	0%
O=C(Nc1ccc(N2CCCC2)cc1)C(c1ccccc1)c1ccccc1	7.9µM*	-12%
Cc1ccn2cc(-c3ccc(S(=O)(=O)N4CCOCC4)cc3)nc2c1	?	28µM*
CC(C)CC(c1nnnn1Cc1cccs1)N1CCN(c2nc3ccccc3s2)CC1 (stereo not given)	32µM*	-5%
CC1CCCN(CCC(=O)c2ccc(Br)cc2)C1 (stereo not given)	5µM*	?
CCn1c(CNC(=O)Cc2ccc(OC)cc2)nnc1SCC(=O)Nc1nccs1	-7%	5%
Cc1ccc2oc(=O)c3cc(C(=O)N(Cc4ccccc4)C(C)C)sc3c2c1	-4%	0%
COc1ccc(-n2c(=S)[nH]c3cc(C(=O)Nc4ccc(OC)c(OC)c4)ccc3c2=O)cc1	-2%	3%
O=C(CN1N=C(c2ccc(Cl)cc2)CCC1=O)NCc1ccc(F)cc1	-2%	2%
Cc1c(-c2nnc(SCC(=O)Nc3ccc(Br)cc3)o2)nnn1-c1ccc(F)cc1	5%	-1%
C[C@@H](C(=O)Nc1ccc2ccccc2c1)[C@@H]1C[C@@]1(C)[C@@H](NS(=O)(=O)c1ccc2ccccc2c1)c1ccccc1	7.9µM*	4%
O=C1SC(SCc2ccccc2)=N/C1=C\c1ccco1	-4%	-7%
N#Cc1ccsc1NC(=O)CSc1ncn[nH]1	-5%	5%
CCOc1ccc(S(=O)(=O)N2CCN(c3ccc(Cl)c(Cl)c3)CC2)c2ccccc12	10%	2%
COc1cc(NC(=S)NC(=O)c2cc(C)cc(C)c2)ccc1NC(=O)c1cccs1	16µM*	-4%
O=C(NCc1ccccc1Cl)c1ccc2c(c1)N(Cc1ccccc1)C(=O)CS2	?	1%
Cc1cccc(C(=O)N2CCCCC2CCN2CCCCC2)c1 (stereo not given)	-14%	1%
Cc1ccc(-c2nn(-c3ccccc3)cc2C(=O)OCC(=O)Nc2ncc(Cl)cc2Cl)cc1	32µM*	-6%
SMILES	Cruzain noTriton	Cruzain Triton
Cc1ccc(-n2ncc(C(=O)NCCCN3CCCCC3)c2C2CCN(C(=O)OC(C)(C)C)CC2)c(C)c1	8%	-1%
Cc1nn(-c2ccc(N3CCCC3)nn2)c(C)c1CCC(=O)Nc1ccc(F)c(Cl)c1	19%	-8%
CCc1ccc(NCc2cc3ccc(OC)cc3n(CC(=O)Nc3ccccc3C)c2=O)cc1	12%	-3%
COc1ccccc1N1CCN(C(=O)CSc2ncnc3scc(-c4ccccc4)c23)CC1	6%	0%
COc1cccc(N2CCN(C(=O)C3CCN(S(=O)(=O)c4cn(C)cn4)CC3)CC2)c1	0%	-1%
O=C(Nc1nc(-c2ccccc2)c(-c2ccccc2)s1)c1ccc(S(=O)(=O)N2CCCC2)cc1	?	6%
CSc1cc(-c2ccc(Cl)cc2)n(Cc2ccccc2)c(=O)c1C#N	25µM*	1%
COc1cccc(CNC(=O)c2ccc3c(c2)c(C)c(C)n3Cc2ccccc2)c1	?	1%
COc1ccc(Cl)cc1NC(=O)CSc1ncnc2c1oc1ccccc12	16µM*	-2%
COc1ccc(-n2ncc3c2ncn2nc(Cc4ccccc4)nc32)cc1	-10%	-1%
COc1ccc2nc(N/C(N)=N/C(=S)Nc3ccc(C)c(C)c3)nc(C)c2c1	13µM*	-12%
Cc1ccc(NC(=O)Cn2c(=O)n(Cc3ccccc3)c(=O)c3c(C)c(C)sc32)c(C)c1	-3%	-1%
COc1ccc2c(c1)sc1ncc(C(=O)NCc3ccc(OC(C)C)cc3)c(=O)n12	0%	0%
C=CCn1c(=N)c(C#N)cc2c(=O)n3ccccc3nc21	?	28µM*
COc1ccc(-c2csc(-n3ncc(-c4cccs4)c3N)n2)cc1	1.6µM*	5%
CCOc1ccccc1CNC(=O)CCn1cccn1	-3%	1%
CCCOc1ccc(-c2nn(-c3ccccc3)cc2/C=C2\SC(=S)N(C3CCS(=O)(=O)C3)C2=O)cc1 (stereo not given)	4µM*	2%
Cc1ccc2onc(CC(=O)N3CCN(c4cccc(C)c4C)CC3)c2c1	5%	0%

Bioassay records from PubChem BioAssay.
